Calls of active or inactive are those of the source.
What was measured:
[1] = E. coli DRC41 culture turbidity changes, primary screen, E. coli filamentation inducer project, strain DRC41, OD650, 48 h (AID 1152);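 further: E. coli MC1000 strain DRC41 lacking acrAB efflux pump and sulA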; conditions: E. coli DRC41 (acrAB sulA), higher = more signal, called active from +8 up or from −8 down
[2] = small-molecule binders of probe aLefty1, primary screen, biochemical, small-molecule microarray, 635/667 nm fluorescence (AID 1153); conditions: higher = more signal;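 further: score merges spot fluorescence with signal-to-noise ratio from the scanned slide images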
[3] = PSAC antagonists in infected red cells, primary screen, cell-based, P. falciparum Indochina, OD700, 1 h (AID 1154); conditions: P. falciparum Indochina infected RBC osmotic lysis, higher = more signal, called active from +8 up or from −8 down
[4] = PSAC antagonists in infected red cells, primary screen, cell-based, P. falciparum Indochina, OD700, 2 h (AID 1155);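 further: lysis reports solute entry through the parasite surface anion channel PSAC; channel blockers reduce lysis of infected cells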; conditions: P. falciparum Indochina infected erythrocytes, osmotic lysis OD700; higher = more signal, called active from +8 up or from −8 down
[5] = osmotic lysis modulators in infected erythrocytes, primary screen, PSAC antagonist project, cell-based, P. falciparum Indochina, OD700, 3 h (AID 1156); conditions: higher = more signal, called active from +8 up or from −8 down
[6] = PSAC antagonists in infected red cells, primary screen, cell-based, P. falciparum Indochina, OD700, 18 h (AID 1157); conditions: P. falciparum Indochina infected erythrocytes, osmotic lysis OD700, 18 h; higher = more signal, called active from +8 up or from −8 down
[7] = modulators of S6 phosphorylation in cells, primary screen, cell-based, A549, cytoblot, luminescence, serum-stimulated (AID 1158); conditions: A549 phospho-S6 cytoblot, 5 h, higher = more signal;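 further: serum-stimulated A549 lung adenocarcinoma cells; signal is phosphorylated S6 detected by cytoblot immunostaining with HRP secondary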
[8] = biological target: NADPH oxidase 2 (Homo sapiens) (UniProt P04839); assay: NOX2-dependent H2O2 signal modulators, primary screen, NOX inhibitor project, cell-based, HEK293-NOX2, PMA-stimulated, Amplex Red fluorescence (AID 1159); conditions: 45 min, higher = more signal, called active from +8 up or from −8 down; further: test concentration not given here
[9] = biological target: NADPH oxidase 4 (Homo sapiens) (UniProt Q9NPH5); assay: NOX4-dependent H2O2 signal modulators, primary screen, NOX inhibitor project, cell-based, HEK293-NOX4, tetracycline-induced, Amplex Red fluorescence (AID 1160); conditions: 45 min, higher = more signal, called active from +8 up or from −8 down
[10] = biological target: NADPH oxidase 5 (Homo sapiens) (UniProt Q96PH1); assay: NOX5-dependent H2O2 signal modulators, primary screen, NOX inhibitor project, cell-based, HEK293-NOX5, Amplex Red fluorescence (AID 1161); conditions: HEK293-NOX5, ionomycin, 45 min, higher = more signal
[11] = A549 cell viability effects, profiling panel, calcein-AM fluorescence, 48 h, basal (AID 1162); conditions: higher = more signal; further: test concentration not given here
[12] = adipocyte viability effects, profiling panel, cell-based, 3T3-L1 adipocytes, calcein-AM fluorescence, 48 h, basal (AID 1163); conditions: 3T3-L1 adipocytes viability, higher = more signal; further: test concentration not given here
[13] = HepG2 cell viability effects, profiling panel, calcein-AM fluorescence, 48 h, basal (AID 1164); conditions: higher = more signal; further: test concentration not given here
[14] = MM1S cell viability effects, profiling panel, calcein-AM fluorescence, 48 h, basal (AID 1165); conditions: higher = more signal;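 further: viability of MM1S multiple myeloma cells under basal unstimulated conditions; test concentration not given here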
[15] = basal RPMI8226 viability, no added stimulus, profiling panel, cell-based, calcein-AM fluorescence, 48 h, PK04 Diversity Set (AID 1166); conditions: RPMI8226 myeloma viability, higher = more signal;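 further: cells grown under basal conditions without added stimulus; test concentration not given here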
[16] = basal HepG2 mitochondrial membrane potential changes, profiling panel, cell-based, JC-1 fluorescence, 24 h, 100 nL compound (AID 1167); conditions: higher = more signal; further: test concentration not given here
[17] = basal 3T3-L1 adipocyte mitochondrial potential changes, profiling panel, cell-based, JC-1 fluorescence, 3T3-L1 adipocytes, 24 h, 100 nL compound (AID 1168); conditions: JC-1 mitochondrial fluorescence, higher = more signal, called active from +8 up or from −8 down; further: test concentration not given here
[18] = basal RPMI8226 mitochondrial membrane potential changes, profiling panel, cell-based, JC-1 fluorescence, 24 h, 100 nL compound (AID 1169); conditions: RPMI8226 myeloma, JC-1 mitochondrial potential fluorescence, higher = more signal; further: test concentration not given here
[19] = basal MM1S mitochondrial membrane potential changes, profiling panel, cell-based, JC-1 fluorescence, 24 h, 100 nL compound (AID 1170); conditions: higher = more signal; further: test concentration not given here
[20] = A549 lung cancer cell viability effects, profiling panel, resazurin fluorescence, 24 h, PK04 Diversity Set (AID 1171); conditions: higher = more signal, called active from +8 up or from −8 down; further: test concentration not given here

NADPH oxidase 2 (Homo sapiens), sequence (P04839 whole entry, looked up): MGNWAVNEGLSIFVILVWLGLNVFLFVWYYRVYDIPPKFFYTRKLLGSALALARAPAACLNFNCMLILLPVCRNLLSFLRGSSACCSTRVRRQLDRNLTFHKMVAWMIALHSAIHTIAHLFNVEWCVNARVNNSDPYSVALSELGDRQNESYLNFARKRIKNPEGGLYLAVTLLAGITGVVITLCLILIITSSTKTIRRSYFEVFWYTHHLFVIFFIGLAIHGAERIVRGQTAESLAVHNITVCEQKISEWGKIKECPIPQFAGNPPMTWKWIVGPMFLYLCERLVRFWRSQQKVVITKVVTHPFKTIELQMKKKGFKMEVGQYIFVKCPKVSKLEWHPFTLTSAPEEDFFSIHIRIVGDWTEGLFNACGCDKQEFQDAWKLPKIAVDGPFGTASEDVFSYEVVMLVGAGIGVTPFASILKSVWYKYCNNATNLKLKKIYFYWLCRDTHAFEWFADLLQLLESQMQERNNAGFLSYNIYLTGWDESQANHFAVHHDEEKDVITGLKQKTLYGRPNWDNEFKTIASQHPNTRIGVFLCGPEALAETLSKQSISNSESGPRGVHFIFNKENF
NADPH oxidase 4 (Homo sapiens), sequence (Q9NPH5 whole entry, looked up): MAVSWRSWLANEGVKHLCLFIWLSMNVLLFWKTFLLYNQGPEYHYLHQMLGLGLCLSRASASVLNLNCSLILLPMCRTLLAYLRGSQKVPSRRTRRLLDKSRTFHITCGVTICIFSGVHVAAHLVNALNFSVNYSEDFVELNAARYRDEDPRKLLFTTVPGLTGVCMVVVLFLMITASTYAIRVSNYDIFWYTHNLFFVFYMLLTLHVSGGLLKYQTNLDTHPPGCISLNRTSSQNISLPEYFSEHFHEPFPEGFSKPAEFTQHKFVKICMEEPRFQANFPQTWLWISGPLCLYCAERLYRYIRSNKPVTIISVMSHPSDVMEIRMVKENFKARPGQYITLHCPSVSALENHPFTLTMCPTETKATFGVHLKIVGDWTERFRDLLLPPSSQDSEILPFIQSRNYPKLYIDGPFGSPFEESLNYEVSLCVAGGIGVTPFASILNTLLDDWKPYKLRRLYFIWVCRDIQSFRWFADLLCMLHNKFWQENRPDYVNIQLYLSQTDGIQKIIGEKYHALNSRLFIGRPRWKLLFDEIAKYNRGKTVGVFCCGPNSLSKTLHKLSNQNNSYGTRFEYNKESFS
NADPH oxidase 5 (Homo sapiens), sequence (Q96PH1 whole entry, looked up): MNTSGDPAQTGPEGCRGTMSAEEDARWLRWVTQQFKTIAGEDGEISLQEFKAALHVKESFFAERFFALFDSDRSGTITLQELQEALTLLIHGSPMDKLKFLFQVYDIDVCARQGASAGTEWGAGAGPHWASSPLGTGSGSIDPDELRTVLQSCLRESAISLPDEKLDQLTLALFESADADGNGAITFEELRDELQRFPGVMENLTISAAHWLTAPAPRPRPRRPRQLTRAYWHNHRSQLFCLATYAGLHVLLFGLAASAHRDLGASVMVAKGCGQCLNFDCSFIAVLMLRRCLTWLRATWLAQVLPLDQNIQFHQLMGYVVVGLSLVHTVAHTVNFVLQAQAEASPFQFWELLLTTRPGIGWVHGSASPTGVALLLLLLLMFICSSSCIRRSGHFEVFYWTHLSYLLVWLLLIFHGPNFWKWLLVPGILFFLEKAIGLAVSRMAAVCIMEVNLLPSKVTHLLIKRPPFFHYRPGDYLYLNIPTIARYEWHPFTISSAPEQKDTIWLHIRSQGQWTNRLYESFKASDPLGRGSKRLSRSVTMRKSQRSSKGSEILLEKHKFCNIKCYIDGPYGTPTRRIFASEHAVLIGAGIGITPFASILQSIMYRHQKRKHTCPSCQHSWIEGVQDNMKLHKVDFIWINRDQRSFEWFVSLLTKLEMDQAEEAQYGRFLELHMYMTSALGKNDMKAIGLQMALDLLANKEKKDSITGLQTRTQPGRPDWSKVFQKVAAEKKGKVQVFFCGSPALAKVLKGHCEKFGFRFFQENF

SMILES | z-score [1] | composite z-score [2] | z-score [3] | z-score [4] | z-score [5] | z-score [6] | z-score [7] | z-score [8] | z-score [9] | z-score [10] | z-score [11] | z-score [12] | z-score [13] | z-score [14] | z-score [15] | z-score [16] | z-score [17] | z-score [18] | z-score [19] | z-score [20]
COCCOC(=O)N1C(=O)[C@@]2(c3ccccc31)[C@H](c1ccc(OCCO)cc1)N1[C@H](c3ccccc3)[C@H](c3ccccc3)OC(=O)[C@H]1[C@@H]2C(=O)N1CCN(c2ncccn2)CC1 | 0.118 (inactive) | 0.547 | 22.1 (active) | 6.25 (inactive) | 1.4 (inactive) | 1.56 (inactive) | 0.0018 | 1.19 (inactive) | 0.262 (inactive) | 0.618 | -0.158 | 1.39 | -0.29 | -1.12 | -1.12 | 1.03 | 0.358 (inactive) | 0.1 | -1.1 | 0.345 (inactive)
CC#CCO[Si](C#CCCCCCC)(C(C)C)C(C)C | 0.323 (inactive) | -0.0501 | 0.0926 (inactive) | -0.607 (inactive) | -1.09 (inactive) | 0.283 (inactive) | 0.393 | -1.27 (inactive) | -0.681 (inactive) | -3.5 | -0.5 | -0.381 | -0.23 | -1.52 | -1.03 | -1.15 | -0.552 (inactive) | -0.69 | -1.3 | 0.518 (inactive)
C=C(CCCC)/C(=C/C[C@H](OC(C)=O)c1cccc(OCCO)c1)c1cc(C(=O)OC)ccc1OC | 1.19 (inactive) | -0.007 | 21 (active) | 3.75 (inactive) | 2.43 (inactive) | 1.21 (inactive) | -0.377 | 1.39 (inactive) | 1.02 (inactive) | -0.963 | 2.28 | 0.477 | 0.651 | -0.965 | -2.14 | 2.19 | 0.18 (inactive) | -0.111 | 0.309 | 2.7 (inactive)
COCCOC(=O)N1C(=O)[C@@]2(c3cc(C#CCCO)ccc31)[C@H](c1ccccc1OCCO)N1[C@H](c3ccccc3)[C@H](c3ccccc3)OC(=O)[C@H]1[C@@H]2C(=O)N1CCc2cc(OC)c(OC)cc2C1 | 0.891 (inactive) | 0.265 | 2.43 (inactive) | 1.97 (inactive) | 0.276 (inactive) | 1.12 (inactive) | 0.199 | 1.15 (inactive) | 1.15 (inactive) | 0.0359 | 1.14 | 0.251 | 1.37 | 0.713 | 0.503 | 1.13 | 0.808 (inactive) | -0.361 | -1.04 | 0.646 (inactive)
CCOC(=O)C[C@H]1[C@H](OC(=O)c2ccc(-c3ccccc3)cc2)[C@@H](NC(=O)c2ccc3ccccc3c2)c2cc(OCCCO)ccc2N1C(=O)c1ccccc1 | -0.966 (inactive) | 0.0691 | 0.398 (inactive) | 0.134 (inactive) | -0.337 (inactive) | 0.407 (inactive) | 0.263 | -2.38 (inactive) | -1.62 (inactive) | -0.532 | -0.9 | 0.237 | -0.307 | -0.438 | -0.322 | 0.762 | -0.0421 (inactive) | 0.483 | -0.108 | 0.231 (inactive)
COCCOC(=O)N1C(=O)[C@@]2(c3ccccc31)[C@H](C(N)=O)[C@H]1C(=O)O[C@H](c3ccccc3)[C@H](c3ccccc3)N1[C@@H]2c1ccc(OCCO)cc1 | 1.15 (inactive) | 0.196 | 3.76 (inactive) | 0.527 (inactive) | -0.535 (inactive) | 0.436 (inactive) | -0.211 | -0.555 (inactive) | 1.1 (inactive) | 0.00857 | -0.429 | 0.452 | -0.363 | -0.198 | 0.711 | -0.914 | 0.055 (inactive) | -0.112 | -0.523 | 0.574 (inactive)
C[C@H]1NC(=O)C([C@@H](C)OCc2ccccc2)NC(=O)[C@@]23C(=O)N[C@@H](Cc4ccccc4)C2[C@H](C)[C@@]2(C)O[C@H]2C3/C=C/C/C=C\CNC1=O (stereo not given in full) | -0.009 (inactive) | -0.0501 | 1.88 (inactive) | 0.58 (inactive) | 0.761 (inactive) | 0.427 (inactive) | -0.104 | -0.118 (inactive) | -1.16 (inactive) | -0.16 | 0.462 | 1.44 | 0.14 | -0.0497 | -0.23 | 0.817 | 0.346 (inactive) | 0.0911 | 0.607 | -0.214 (inactive)
CC(C)C[C@@H]1NC(=O)[C@H]2C[C@@H](C(=O)NCCCCCCNC(=O)CS)[C@@H](c3ccc(O)cc3)N2C1=O | 0.13 (inactive) | -0.0603 | 7.66 (inactive) | 0.64 (inactive) | 1.4 (inactive) | -0.0166 (inactive) | 0.795 | 1.64 (inactive) | 0.633 (inactive) | 0.755 | -0.889 | 0.197 | -0.301 | -0.397 | 0.266 | -1.74 | 0.193 (inactive) | 0.486 | -5.59e-05 | 0.0225 (inactive)

— PubChem BioAssay
